# According to PubChem BioAssay:
# Activity calls are given as the source filed them.
# What was measured:
# [1] = test system: Plasmodium falciparum Sir2 (PF13_0152, Sir2A); assay: Plasmodium falciparum Sir2A binding compounds – biochemical, small-molecule microarray, 635 nm fluorescence, primary screen (AID 1098); details: fluorescence 635 nm, higher = more signal;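 further: score merges spot fluorescence intensity with its signal-to-noise ratio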
# [2] = probe aDKK1 binding to arrayed compounds – biochemical, biotinylated probe, 635/667 nm fluorescence, primary screen (AID 1099); details: small-molecule microarray, higher = more signal;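 further: score merges 667nm spot fluorescence with signal to noise across triplicate slides; reference of the scale not given here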
# [3] = probe aCHRDL2 binding to arrayed compounds – biochemical, biotinylated probe, 635/667 nm fluorescence, primary screen (AID 1100); details: small-molecule microarray, higher = more signal
# [4] = change in splice reporter luminescence, either direction, cell-based, HEK293, spliceosome inhibition project, primary screen (AID 1101); details: HEK293 splicing luciferase reporter, 24 h, higher = more signal, called active from +8 up or from −8 down;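 further: HEK293 cells carrying a splicing-competent luciferase reporter gene; test concentration not given here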
# [5] = molecular target: Fibroblast growth factor 10 (Homo sapiens) (UniProt O15520); assay: compounds binding fibroblast growth factor 10 – biochemical, small-molecule microarray, 635 nm fluorescence, primary screen (AID 1102); details: FGF10 binding, fluorescence 635 nm, higher = more signal
# [6] = test system: glycogen synthase kinase-3 (GSK3A per assay name; protocol says GSK3B); assay: compounds binding glycogen synthase kinase-3 – biochemical, small-molecule microarray, 635 nm fluorescence, GSK3A, primary screen (AID 1103); details: fluorescence 635 nm, higher = more signal; further: the record names both GSK3A and GSK3B
# [7] = molecular target: Epidermal growth factor receptor (Homo sapiens) (UniProt P00533); assay: compounds binding epidermal growth factor receptor – biochemical, small-molecule microarray, 635 nm fluorescence, primary screen (AID 1104); details: EGFR binding, higher = more signal;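 further: score merges 667 nm emission intensity with spot signal to noise over triplicate slides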
# [8] = molecular target: Follistatin-related protein 3 (Homo sapiens) (UniProt O95633); assay: compounds binding follistatin-related protein 3 – biochemical, small-molecule microarray, 635 nm fluorescence, primary screen (AID 1105); details: FSTL3 binding, higher = more signal;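 further: score merges emission near 667 nm and signal to noise per printed spot across three slides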
# [9] = molecular target: Dickkopf-related protein 1 (Homo sapiens) (UniProt O94907); assay: small molecules binding DKK1 protein – biochemical, small-molecule microarray, 635 nm fluorescence scan, primary screen (AID 1106); details: higher = more signal;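 further: score merges emission near 667 nm with signal to noise over three replicate slides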
# [10] = test system: Inhibin beta A chain (activin A); assay: small molecules binding activin A – biochemical, small-molecule microarray, 635 nm fluorescence scan, primary screen (AID 1107); details: INHBA, higher = more signal;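 further: mouse activin A protein probed at 4.33 µg/mL on printed slides; score merges bound-protein fluorescence near 667 nm with spot signal-to-noise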
# Sequence of Fibroblast growth factor 10 (Homo sapiens) (O15520 whole entry, looked up): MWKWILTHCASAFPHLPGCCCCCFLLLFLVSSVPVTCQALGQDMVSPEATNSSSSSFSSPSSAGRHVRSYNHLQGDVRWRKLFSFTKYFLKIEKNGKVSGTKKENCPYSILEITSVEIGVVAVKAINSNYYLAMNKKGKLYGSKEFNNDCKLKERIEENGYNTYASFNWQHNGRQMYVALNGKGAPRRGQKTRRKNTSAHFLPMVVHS
# Sequence of Dickkopf-related protein 1 (Homo sapiens) (O94907 whole entry, looked up): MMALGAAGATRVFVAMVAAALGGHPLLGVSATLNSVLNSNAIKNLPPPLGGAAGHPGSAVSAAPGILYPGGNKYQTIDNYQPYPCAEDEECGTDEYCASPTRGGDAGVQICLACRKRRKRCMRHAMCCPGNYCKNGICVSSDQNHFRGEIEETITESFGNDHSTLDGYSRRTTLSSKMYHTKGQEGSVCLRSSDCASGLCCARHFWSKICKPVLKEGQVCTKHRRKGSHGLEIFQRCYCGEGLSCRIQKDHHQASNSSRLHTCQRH
# Sequence of Follistatin-related protein 3 (Homo sapiens) (O95633 whole entry, looked up): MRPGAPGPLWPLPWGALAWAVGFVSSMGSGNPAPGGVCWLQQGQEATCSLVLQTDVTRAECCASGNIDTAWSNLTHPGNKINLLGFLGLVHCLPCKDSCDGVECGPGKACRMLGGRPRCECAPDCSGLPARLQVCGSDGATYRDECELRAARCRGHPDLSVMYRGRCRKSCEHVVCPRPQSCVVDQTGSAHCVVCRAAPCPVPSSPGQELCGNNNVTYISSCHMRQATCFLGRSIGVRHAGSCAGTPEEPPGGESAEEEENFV
# Sequence of Epidermal growth factor receptor (Homo sapiens) (P00533 whole entry, looked up): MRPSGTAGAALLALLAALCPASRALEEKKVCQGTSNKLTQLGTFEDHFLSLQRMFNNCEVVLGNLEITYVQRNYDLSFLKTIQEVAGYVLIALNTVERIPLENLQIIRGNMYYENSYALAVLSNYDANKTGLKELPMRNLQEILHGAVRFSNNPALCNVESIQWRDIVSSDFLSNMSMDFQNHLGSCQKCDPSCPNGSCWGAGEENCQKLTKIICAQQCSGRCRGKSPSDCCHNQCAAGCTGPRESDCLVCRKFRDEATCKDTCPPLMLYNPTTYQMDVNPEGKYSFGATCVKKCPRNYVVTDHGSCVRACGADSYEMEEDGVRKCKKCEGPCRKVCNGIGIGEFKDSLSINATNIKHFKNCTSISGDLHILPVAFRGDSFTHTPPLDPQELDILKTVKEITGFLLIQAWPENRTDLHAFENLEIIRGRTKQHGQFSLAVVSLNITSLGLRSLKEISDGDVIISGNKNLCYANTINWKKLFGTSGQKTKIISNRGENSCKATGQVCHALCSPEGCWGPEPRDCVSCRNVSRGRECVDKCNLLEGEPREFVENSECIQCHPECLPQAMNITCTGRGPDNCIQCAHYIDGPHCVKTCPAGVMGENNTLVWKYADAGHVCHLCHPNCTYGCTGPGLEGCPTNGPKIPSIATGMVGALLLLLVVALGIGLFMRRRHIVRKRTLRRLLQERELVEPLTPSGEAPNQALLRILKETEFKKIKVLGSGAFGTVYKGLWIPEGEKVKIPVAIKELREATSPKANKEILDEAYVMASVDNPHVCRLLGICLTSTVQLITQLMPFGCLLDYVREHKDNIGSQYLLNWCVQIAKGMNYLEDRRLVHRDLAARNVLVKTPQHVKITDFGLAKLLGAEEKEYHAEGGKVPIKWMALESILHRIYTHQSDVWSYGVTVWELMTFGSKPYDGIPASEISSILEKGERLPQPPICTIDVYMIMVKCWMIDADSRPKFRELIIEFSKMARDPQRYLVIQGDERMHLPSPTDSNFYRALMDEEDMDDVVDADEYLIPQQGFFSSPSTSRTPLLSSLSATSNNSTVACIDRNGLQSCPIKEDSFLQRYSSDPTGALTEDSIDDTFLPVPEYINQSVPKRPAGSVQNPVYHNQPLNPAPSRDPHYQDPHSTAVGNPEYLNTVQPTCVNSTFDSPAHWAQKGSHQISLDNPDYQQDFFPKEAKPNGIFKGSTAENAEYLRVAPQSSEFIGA
SMILES,composite z-score [1],composite z-score [2],composite z-score [3],z-score [4],composite z-score [5],composite z-score [6],composite z-score [7],composite z-score [8],composite z-score [9],composite z-score [10]
CCOC(=O)C1=CCC(c2ccc(C#N)cc2)N(S(=O)(=O)c2ccc(C)cc2)C1 (stereo not given),1.13,1.22,1.05,-0.415 (inactive),0.637,1.29,0.555,1.21,-0.0007,0.2
COCCOC(=O)N1C(=O)[C@@]2(c3cc(C#CCNC(N)=O)ccc31)[C@H](C(=O)N1CCN(c3ncccn3)CC1)[C@H]1C(=O)O[C@H](c3ccccc3)[C@H](c3ccccc3)N1[C@@H]2c1ccccc1OCCO,1.2,0.265,0.714,-0.619 (inactive),1.13,0.0685,0.736,1.24,1.7,1.02
C=C[C@H](COC(C)=O)N(Cc1ccc(OC(C)=O)c(OC)c1)S(=O)(=O)c1ccc(Br)cc1,0.723,0.64,0.612,-1.16 (inactive),0.934,1.06,0.493,0.579,0.844,0.426
Cc1ccc(S[C@]2(C(=O)NCc3ccccc3)CC(=O)N(Cc3ccccc3)[C@@H]2c2ccc(CO)cc2)cc1,0.979,0.114,0.694,0.643 (inactive),-0.173,-0.789,-1.22,-1.01,-0.799,-0.317
O=C1OCCC=C[C@H]2OC34C=CCN(Cc5ccccc5)C(=O)[C@H]3N(CCCO)C(=O)[C@@H]4C12 (stereo not given in full),0.53,-0.33,-0.182,-1.74 (inactive),-0.745,-1.44,-0.873,-0.512,-0.179,0.399
COc1ccc(C#Cc2ccc3c(c2)[C@]2(C(=O)N3)[C@H](C(=O)NC[C@H](O)c3ccccc3)[C@H]3C(=O)O[C@H](c4ccccc4)[C@H](c4ccccc4)N3[C@@H]2c2ccccc2OCCO)cc1,1.74,0.408,0.334,-0.955 (inactive),0.877,1.19,0.186,1.16,0.169,-0.0953
COc1cc2c(cc1O)C(C)N(Cc1cccc(OC(F)(F)F)c1)CC2 (stereo not given),1.7,0.0376,0.23,-0.0689 (inactive),1.24,0.219,-0.425,0.514,0.188,0.902
CCOC(=O)[C@H]1C[C@H]2O[C@@]23C[C@H]1C(=O)N1CCCC1[C@@H]3O[Si](C)(C)C(C)(C)C (stereo not given in full),-0.169,-0.199,-0.528,0.376 (inactive),0.476,-0.445,-0.694,-0.198,0.0691,0.198
O=C(CCN1CCOCC1)c1cccc(O)c1,1.63,0.191,-0.399,0.964 (inactive),1.37,1.22,1.74,1.49,1.8,1.53
CC(C)N1C(=O)C[C@@](C(=O)NCc2ccccc2)(c2ccc([N+](=O)[O-])cc2)[C@H]1c1ccc(CO)cc1,0.142,-0.0752,0.934,0.0798 (inactive),0.484,0.321,-0.786,-0.17,-0.0781,0.0614
O=C1O[C@H](c2ccccc2)[C@H](c2ccccc2)N2[C@H]1[C@@H](C(=O)N1CCN(c3ncccn3)CC1)[C@]1(C(=O)Nc3ccccc31)[C@H]2c1ccc(OCCO)cc1,0.348,-0.0864,0.174,-1.15 (inactive),1.29,1.22,0.665,1.32,0.632,0.395
COc1cccc(C(=O)O[C@H]2CC[C@]3(C)C4=C(CCC3C2(C)C)[C@]2(C)CC[C@H]([C@H](C)CCCC(C)C)[C@@]2(C)CC4)c1 (stereo not given in full),0.399,-0.056,-0.495,-1.23 (inactive),0.647,0.495,0.527,0.459,0.389,0.468
CC(C)CNC(=O)[C@@]1(c2ccc([N+](=O)[O-])cc2)CC(=O)N(CC23CC4CC(CC(C4)C2)C3)[C@@H]1c1ccc(CO)cc1,0.947,0.0324,0.555,-2.11 (inactive),1.24,0.715,0.283,0.58,0.127,0.328
COc1ccc(CCNC(=O)[C@@]2(Sc3ccc(C)cc3)CC(=O)N(Cc3ccccc3Cl)[C@@H]2c2ccc(CO)cc2I)cc1,0.661,0.195,0.989,-1.1 (inactive),-0.778,0.351,-1.08,-0.78,-1.15,1.24
O=C1O[C@@H](c2ccccc2)[C@@H](c2ccccc2)N2[C@@H](c3ccccc3OCCO)[C@]3(C(=O)Nc4ccc(C#CC5(O)CCCCCC5)cc43)[C@@H](C(=O)Nc3nc4ccccc4s3)[C@H]12,1.04,-0.0444,-0.0735,0.554 (inactive),0.68,1.25,0.369,0.996,0.28,0.251
CCOC(=O)C1=C[C@@H](CC)N(S(=O)(=O)c2ccc(C)cc2)[C@H]1c1ccccc1,0.689,-0.1,0.521,0.803 (inactive),0.769,1.01,0.586,0.59,0.43,0.538
COC(=O)[C@@]1(Cc2ccc(OC)cc2)[C@H]2c3cc(C(=O)N4CCCC4)n(Cc4ccccn4)c3C[C@H]2CN1C(=O)c1ccccc1,0.987,1.33,1.3,-3.17 (inactive),0.928,1.2,-0.0442,0.182,-0.899,0.673

SMILES,composite z-score [1],composite z-score [2],composite z-score [3],z-score [4],composite z-score [5],composite z-score [6],composite z-score [7],composite z-score [8],composite z-score [9],composite z-score [10]
CC(C)N1C(=O)c2ccccc2[C@@H](C(=O)NCCCN(C)C)[C@@H]1c1ccc(CO)cc1,1.31,0.744,1.01,-0.472 (inactive),0.0328,-0.367,-0.568,-0.85,-1.25,0.557
Cc1ccc([C@H]2[C@H](C(=O)O)[C@H](Sc3ccccc3)[C@@H](C(C)C)N2S(=O)(=O)c2ccc(C)cc2)cc1,0.587,-0.403,0.355,0.27 (inactive),0.95,1.22,0.151,0.905,0.168,0.417
CC(C)CNC(=O)[C@@]1(c2ccc([N+](=O)[O-])cc2)CC(=O)N(CC23CC4CC(CC(C4)C2)C3)[C@@H]1c1ccc(CO)cc1I,1.13,0.109,0.0793,-0.125 (inactive),1.04,1.3,0.578,1.08,0.808,0.383
CCOC(=O)C[C@H]1[C@H](OC(=O)c2ccccc2-c2ccccc2)[C@@H](NC(=O)c2ccc3ccccc3c2)c2cc(OCCCO)ccc2N1C(=O)c1ccc2ccccc2n1,-0.0144,-0.228,-0.154,0.411 (inactive),0.533,0.119,0.289,0.521,-0.0224,0.282
O=C(NCc1ccccc1)[C@]1(CCS(=O)(=O)c2ccccc2)N=C(c2ccc(OCCCO)cc2)O[C@@H]1c1ccccc1,1.31,0.255,0.264,0.637 (inactive),1.42,1.32,0.325,1.41,0.168,0.604
C=CC(=C)C1=CCO[C@@H]1[C@H]1CCCN1S(=O)(=O)c1ccccc1[N+](=O)[O-],0.487,-0.268,-0.268,-0.626 (inactive),0.925,0.168,0.578,1.31,0.797,1.27
C=CC[C@@]1(C(=O)NCC(O)CO)N=C(c2ccc(OCCCO)cc2)O[C@@H]1c1ccccc1N=[N+]=[N-] (stereo not given in full),0.663,0.854,1.12,-1.25 (inactive),0.618,-0.669,-0.656,0.326,-0.612,1.02
COCCOC(=O)N1C(=O)[C@@]2(c3cc(C#CCCO)ccc31)[C@H](C(=O)NC[C@H](O)c1ccccc1)[C@H]1C(=O)O[C@H](c3ccccc3)[C@H](c3ccccc3)N1[C@@H]2c1ccc(O)cc1,0.0479,-0.194,0.146,-0.267 (inactive),0.518,-0.417,-0.243,0.599,0.165,-0.0769
C=CCC(OC(C)=O)[C@@H]1[C@@H](N(Cc2cccc3ccccc23)C(=O)c2ccc(C)cc2)c2cc(OCCCO)ccc2N1C(=O)Cc1ccc(OC)cc1 (stereo not given in full),0.102,-0.413,-0.281,-1.53 (inactive),-0.104,0.0349,0.254,0.492,0.576,1.05
O=C1[C@]2(CO)C=C(Br)[C@@H](C[C@@H]2c2ccccc2)[C@@]12CO2,0.628,0.0144,0.0065,0.359 (inactive),0.208,-0.626,-0.135,0.419,0.357,0.263
COC(=O)[C@@]1(Cc2ccccc2)N=C(c2ccc(OCCCO)cc2)O[C@H]1c1ccccc1N=[N+]=[N-],1.38,0.0861,0.657,-0.384 (inactive),0.883,0.887,-0.003,0.848,0.425,1.23
O=C1OCCC/C=C\[C@H]2OC34C=CCN(Cn5nnc6ccccc65)C(=O)[C@H]3N(CCCCCO)C(=O)[C@@H]4C12 (stereo not given in full),0.957,-0.118,0.584,-0.586 (inactive),-1.08,-1.7,-0.97,-0.751,-1.45,0.702
COc1ccc([Si](C)(C)[C@@H]2[C@@H](CCn3cc([C@H](O)c4ccccc4)nn3)O[C@]3(C(=O)N(Cc4ccc(N5C(=O)c6cccc7cccc5c67)cc4)c4ccccc43)[C@H]2C)cc1,0.286,-0.187,-0.0017,-1.5 (inactive),-0.456,-0.513,-0.471,-0.586,-0.795,-0.409
CC(C)(C)N1CC=CC23O[C@@H]4C=CCOC(=O)[C@@H]4[C@H]2C(=O)N(CCCCCO)[C@@H]3C1=O (stereo not given in full),1.12,-0.275,0.0408,-0.018 (inactive),-0.804,-1.54,-1.63,-1.67,-0.499,-0.0694
CCOC(=O)C1=CCC(C(C)(C)C)N(S(=O)(=O)c2ccc(C)cc2)C1 (stereo not given),0.939,0.368,0.108,-0.0514 (inactive),1.48,0.347,1.15,1.43,1.44,0.136
CCC(CC)C(O)C1C=CC2C(=O)N(c3ccccc3)C(=O)C2N1Nc1ccc(C#N)cc1 (stereo not given),0.82,1.29,0.705,1.22 (inactive),0.783,1.27,0.231,0.78,-0.197,0.794
